Compounds with a hit are over-represented: about 6.1% of the library has one in this group of screens.
D1 PAM: Potentiators of Human D1 Dopamine Receptor: qHTS. D(1A) dopamine receptor (Homo sapiens), P21728. HEK293 TREx D1 cells, calcium flux, dopamine EC20 potentiation. potentiation, % at 10 µM. actives 0.036% (n = 360,000); in the data active means potentiation above about 30%
D3 antag: qHTS of D3 Dopamine Receptor Antagonist: qHTS; D(3) dopamine receptor (Homo sapiens), P35462; D3R cells, DiscoveRx beta-arrestin luminescence, antagonist mode; active compounds read low; max response, negative = inhibition, %; actives 2.5% (n = 360,000); AID 652054, 2013; in the data active means max response below about -50%; inconclusive means no clear call, values can overlap the other calls
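Cells plated overnight at 1500 cells/well, then exposed to library compounds with dopamine controls for 90 minutes at 37 degrees C. DiscoveRx reagent added for 30–60 minutes at room temperature; luminescence read, quantitative HTS format.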
D1 ag: Allosteric Agonists of the Human D1 Dopamine Receptor: qHTS; HEK293 T-REx D1 cells, calcium flux, agonist mode; activation, % at 2 µM; actives 1% (n = 360,000); in the data active means activation above about 30%
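Tetracycline-induced HEK293 TREx D1 cells, force-coupled to calcium signalling, were dye-loaded with a no-wash calcium kit. Compound was pin-added after a 10 s baseline. Fluorescence was read kinetically at 1 cycle/s for 180 s, with calcium rises flagged as agonism.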
ERG-DNA inh: qHTS for Small Molecule Inhibitors of the ERG Ets/DNA interaction | Transcriptional regulator ERG (Homo sapiens), P11308 | fluorescence polarization, His-ERG Ets domain / labelled DNA | Potency, µM (doses to about 76.9 µM), usual class: inhibitors | actives 0.028% (n = 370,000); active means well fitted inhibition curve with a large enough effect in the polarisation, with a control signal flat; inconclusive means small, poorly fitted or top-dose-only effect, or effect the other way, or a change in a side signal; inactive means no such curve, though single readings can be large or run the other way; the % refers to the polarisation;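 further: polarization taken with two DNA probes labelled with fluorescein and Texas red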
Target sequence (P11308 whole entry, looked up, the tested form may be a part): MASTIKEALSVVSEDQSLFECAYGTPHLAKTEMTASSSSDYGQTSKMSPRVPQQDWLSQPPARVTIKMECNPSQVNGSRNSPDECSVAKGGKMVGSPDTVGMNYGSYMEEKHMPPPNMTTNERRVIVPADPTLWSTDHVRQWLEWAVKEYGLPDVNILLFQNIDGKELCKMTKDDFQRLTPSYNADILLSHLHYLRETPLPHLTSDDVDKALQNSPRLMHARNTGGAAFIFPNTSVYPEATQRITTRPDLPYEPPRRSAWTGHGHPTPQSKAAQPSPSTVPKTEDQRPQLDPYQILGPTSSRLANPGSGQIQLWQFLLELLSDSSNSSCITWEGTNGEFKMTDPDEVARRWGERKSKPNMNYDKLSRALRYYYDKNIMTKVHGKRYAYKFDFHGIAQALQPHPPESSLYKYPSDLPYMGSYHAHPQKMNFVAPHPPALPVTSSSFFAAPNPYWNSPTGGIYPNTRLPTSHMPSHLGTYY
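His-tagged ERG Ets domain (1 uM in the protein solution; 300mM KCl, 50mM Tris-HCl, 1mM EDTA, 1mM DTT, pH 7.5) received compound, then a probe mix of 5 nM fluorescein-DNA and 100nM Texas-615-DNA. Fluorescence polarization was read for both dyes.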
D1 antagonist: Antagonist of Human D 1 Dopamine Receptor: qHTS; activity change, negative = inhibition, % at 10 µM; actives 3.2% (n = 360,000); D(1A) dopamine receptor (Homo sapiens), P21728; HEK293 TREx D1 cells, calcium flux, dopamine EC80; active compounds read low; AID 504652, 2011; in the data active means activity change below about -30%
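Kinetic fluorescence of a calcium dye serves as the read-out. D1-expressing Hek293 Trex cells, induced overnight at 30 C, are exposed to compound for 180 s before an EC80 dopamine addition, then read 180 s further.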
DRD3 agonist: qHTS of D3 Dopamine Receptor Agonist: qHTS. D3R DiscoveRx beta-arrestin cells, luminescence, 90 min. max activation, %. D(3) dopamine receptor (Homo sapiens), P35462. AID 652048, 2013. actives 0.58% (n = 410,000); in the data active means max activation above about 30%
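Agonist mode: compounds and dopamine controls were applied to plated cells for 90 min at 37 degrees C after an overnight attachment at 1500 cells/well. Luminescent read-out followed 30 - 60 minutes at room temperature with DiscoveRx detection reagent.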
A number is an active result; – = inactive; ? = inconclusive; · = no result shown.

SMILES	D1 PAM	D3 antag	D1 ag	ERG-DNA inh	D1 antagonist	DRD3 agonist
O=C(CN1CCN(c2ccccn2)CC1)Nc1ccc(Cl)c(C(F)(F)F)c1	–	-66	–	–	–	–
COc1ccc(NC(=O)c2cc([N+](=O)[O-])ccc2NC(=O)CNCc2ccccn2)c(OC)c1	–	–	–	–	–	–
COc1ccc(-c2noc(CCC(=O)N3CCN(c4cccc(C(F)(F)F)c4)CC3)n2)cc1	–	–	–	–	–	–
Cc1ccccc1C(=O)NCC(=O)NNC(=O)CCN1CCN(c2ccccc2)CC1	–	–	–	–	–	32.2
OC(COc1ccc(Br)cc1)CN1CCOCC1 (stereo unspecified)	–	–	–	–	–	–
COc1ccc(C2N(C(=O)CN3CCCC3)CCCN2S(=O)(=O)c2ccccc2)cc1 (stereo unspecified)	–	–	32	–	–	–
O=C(O)CCN1CCOCC1	–	–	–	–	-67	–
COc1ccc(C(=O)NCC(C)(C)N2CCOCC2)cc1S(=O)(=O)NCc1ccc(Cl)cc1	·	–	·	–	·	–
Cc1cc(NS(=O)(=O)c2ccc(NC(=O)/C=C/c3ccc(C)o3)cc2)nc(C)n1	–	–	–	–	–	–
COc1ccc(/C=C(\C#N)C(=O)NC(C)c2ccccc2)cc1O (stereo unspecified)	–	–	–	–	–	–
CN(C)C1(CN=Cc2cc(Cl)cc([N+](=O)[O-])c2O)CCCCC1	–	-68	–	–	–	–
CCc1ccc(NS(=O)(=O)c2cc(OC)ccc2OC)cc1	–	–	–	·	–	–
COc1cccc(NC(=O)C2CCN(S(=O)(=O)c3ccc4c(c3)NC(=O)CO4)CC2)c1	–	–	–	–	–	–
COc1ccc(-c2cnnc(N/N=C/c3ccc(-c4ccc([N+](=O)[O-])cc4)o3)n2)cc1	–	–	–	–	–	–
Cn1c(-c2ccccc2)cc(=NNS(C)(=O)=O)c2cc(S(=O)(=O)O)ccc21	·	–	·	·	·	–
COC(=O)c1c(-c2ccc(Cl)cc2)noc1N1CCN(c2ccc(F)cc2)CC1	–	·	–	–	–	64.4
CC(=O)NCCNC(=O)C1(C)Cc2c(-c3ccccc3)ccnc2O1 (stereo unspecified)	·	–	·	·	·	–
CNc1ncnc2c1ncn2[C@H]1CN(C2CCCC2)C[C@@H](CO)O1	·	–	·	·	·	–
CCn1c(Cc2ccc(OC)cc2)nnc1SCC(=O)Nc1nc2ccccc2s1	–	–	–	–	-31	–
CCCc1cc(C(=O)OC)c2ccccc2n1	–	–	–	·	–	–
COCCn1c(SCC(=O)N2CCN(c3ccccc3)CC2)nc2c(c1=O)SC(C)C2 (stereo unspecified)	–	–	–	–	-35	–
N=c1n(CC(=O)c2cccs2)c2ccccc2n1Cc1ccccc1	–	–	47.1	–	–	–
Cc1ccccc1OCC(O)CN1CCCCC1 (stereo unspecified)	–	–	–	–	–	–
COCCn1nnnc1C(c1cccc(C#N)c1)N1CCCCCC1 (stereo unspecified)	–	-75	–	–	–	–
CCOC(=O)c1sc2nc(CSc3ccccc3)nc(N3CCCN(C)CC3)c2c1C	–	-62	30	–	–	–
SMILES	D1 PAM	D3 antag	D1 ag	ERG-DNA inh	D1 antagonist	DRD3 agonist
CC(C)(C)C(=O)CSc1nc2c(c(-c3cccs3)c1C#N)CCC2	–	–	–	–	–	–
O=C1NC(=O)/C(=C/C(=O)N2CCOCC2)S1	–	–	–	–	–	–
O=C(COc1ccc2ccc(=O)oc2c1)NC(Cc1ccc(Cl)cc1)C(=O)O (stereo unspecified)	–	–	–	–	–	–
CC1(C(=O)NC2CCN(Cc3ccccc3)CC2)CCN1Cc1ccc2ccccc2c1 (stereo unspecified)	·	-97	·	·	·	–
O=C(NCc1cccs1)C1CCCN(S(=O)(=O)c2cccc3cccnc23)C1 (stereo unspecified)	–	–	–	–	–	–
CCCCCC(=O)Nc1cccc(C2=NOC3(C2)C[C@@H](C(N)=O)N(C(=O)Cc2ccc([N+](=O)[O-])cc2)C3)c1 (stereo partly specified)	–	-56	–	–	–	–
COC(=O)c1ccc(C)c(NC(=O)CCc2cc(OC)c(OC)c(OC)c2)c1	–	–	–	–	–	–
CCCCOc1ccccc1NC(=O)c1scc2c1OCCO2	–	–	–	–	–	–
O=S(=O)(c1ccccc1)N1CCN(CC2CC3C=CC2C3)CC1 (stereo unspecified)	–	–	–	–	–	–
CCC(C(=O)NC(C)(C)C)n1c(-c2cccc(NC(C)=O)c2)nc2ccccc21 (stereo unspecified)	·	–	·	·	·	–
Cc1c(NC(=O)CSc2nnnn2-c2ccc(O)cc2)c(=O)n(-c2ccccc2)n1C	–	–	–	–	-47	–
Cc1ccc(S(=O)(=O)NCCc2cn3ccsc3n2)cc1	–	·	–	–	-73	–
CC1CCN(c2c(NCC3CCC(C(=O)NCc4ccccc4Cl)CC3)c(=O)c2=O)CC1 (stereo unspecified)	–	–	–	–	–	–
Cc1ccc(-c2c(C(=O)N3CCN(c4cccc(C)c4)C(C)C3)oc(=O)c3ccccc23)cc1 (stereo unspecified)	–	·	–	–	-37	–
Cc1ccc2c(c1)-c1c(cnn1CC(=O)N1CCN(c3cc(C)ccc3C)CC1)CO2	–	·	–	–	–	–
O=S1(=O)CCN(C(CO)c2ccccc2)CC1 (stereo unspecified)	–	–	–	–	–	–
C[C@@H]1CCC(=O)N(C[C@@H](C)CSc2ccc(Br)cc2)CC1	–	–	–	–	-50.8	–
Cc1nn2c(NCCCN(C)C)c3c(nc2c1-c1ccccc1)CCCC3	–	–	–	–	-38	–
C/C(CC(=O)Nc1cccc(Cl)c1Cl)=N\NC(=O)c1ccccc1C	–	–	–	–	-43	–
O=C(NCc1ccco1)c1c2c(nc3ccccc13)CCC2	–	-59	–	–	–	–
CC(=O)c1ccc(NC(=O)c2ccc3c(=O)n4c(nc3c2)CCCCC4)cc1	–	–	–	–	-44.5	–
COc1ccc(CNC(=O)CN(CCC(C)C)S(=O)(=O)c2ccc3c(c2)OCCO3)cc1	–	–	–	–	-32	–

Source: PubChem
